# From the supplement of paper PMC8728848
# The entries come from a sample that favours the strongest signals as a whole.
# B1: DC-ASGPR-short (Homo sapiens) (protein)
# chain: MTRTYENFQYLENKVKVQGFKNGPLPLQSLLQRLRSGPCHLLLSLGLGLLLLVIICVVGFQNSKFQRDLVTLRTDFSNFTSNTVAEIQALTSQGSSLEETIASLKAEVEGFKQERQAVHSEMLLRVQQLVQDLKKLTCQVATLNNNASTEGTCCPVNWVEHQDSCYWFSHSGMSWAEAEKYCQLKNAHLVVINSREEQNFVQKYLGSAYTWMGLSDPEGAWKWVDGTDYATGFQNWKPGQPDDWQGHGLGGGEDCAHFHPDGRWNDDVCQRPYHWVCEAGLGQTSQESH
# Legend:
# Experiment in all cases: glycan array binding signal (z-score within array); higher = stronger binding
# Conditions in all cases: glycan notation: IUPAC condensed, linker removed
# [1] = target: Fuc(a1-2)Gal(b1-4)GlcNAc(b1-6)GalNAc
# Outline: (§1)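 The binding signal is a Z-score computed within each array. Data were drawn from 3228 arrays in the Consortium for Functional Glycomics database, restricted to those with a known protein sequence. Scores were averaged over arrays of the same protein sequence at different concentrations or buffers, and over linkers, and negative values can be taken as non-binding.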
# [2] = target: Fuc(a1-2)Gal(b1-4)[Fuc(a1-3)]GlcNAc(b1-2)[Fuc(a1-2)Gal(b1-4)[Fuc(a1-3)]GlcNAc(b1-4)]Man(a1-3)[Fuc(a1-2)Gal(b1-4)[Fuc(a1-3)]GlcNAc(b1-2)Man(a1-6)]Man(b1-4)GlcNAc(b1-4)GlcNAc
# Outline: as §1
# [3] = target: Fuc(a1-2)[Gal(a1-3)]Gal(b1-4)GlcNAc(b1-3)[Fuc(a1-2)[Gal(a1-3)]Gal(b1-4)GlcNAc(b1-6)]GalNAc
# Outline: as §1
# [4] = target: Fuc(a1-2)[Gal(a1-4)]Gal(b1-4)GlcNAc
# Outline: as §1
# [5] = target: Fuc(a1-2)[GalNAc(a1-3)]Gal
# Outline: as §1
# [6] = target: Fuc(a1-2)[GalNAc(a1-3)]Gal(b1-3)GalNAc(a1-3)[Fuc(a1-2)]Gal(b1-4)GlcNAc
# Outline: as §1
# [7] = target: Fuc(a1-2)[GalNAc(a1-3)]Gal(b1-4)GlcNAc(b1-3)Gal(b1-4)GlcNAc
# Outline: as §1
# [8] = target: Fuc(a1-2)[GalNAc(a1-4)]Gal(b1-4)GlcNAc
# Outline: as §1
# [9] = target: Fuc(a1-2)[GalNAc(b1-3)]Gal
# Outline: as §1
# [10] = target: Fuc(a1-3)[Gal(b1-4)]GlcNAc
# Outline: as §1
# [11] = target: Fuc(a1-3)[Gal(b1-4)]GlcNAc(b1-3)Gal(b1-3)[Fuc(a1-4)]GlcNAc
# Outline: as §1
# [12] = target: Fuc(a1-3)[GalNAc(b1-4)]GlcNAc
# Outline: as §1
# Gal(b1-3)GalNAc(b1-3)Gal = target: Gal(b1-3)GalNAc(b1-3)Gal
# Outline: as §1
# [13] = target: Gal(b1-3)[Fuc(a1-4)]GlcNAc
# Outline: as §1
# [14] = target: Gal(b1-3)[Fuc(a1-4)]GlcNAc(b1-2)Man
# Outline: as §1
# [15] = target: Gal(b1-4)GlcNAc(b1-2)[Gal(b1-4)GlcNAc(b1-6)]Man(a1-6)[GlcNAc(b1-4)][Gal(b1-4)GlcNAc(b1-2)Man(a1-3)]Man(b1-4)GlcNAc(b1-4)GlcNAc
# Outline: as §1
# [16] = target: Gal(b1-4)GlcNAc(b1-3)Gal(b1-4)GlcNAc(b1-2)Man(a1-3)[Gal(b1-4)GlcNAc(b1-3)Gal(b1-4)GlcNAc(b1-2)Man(a1-6)]Man(b1-4)GlcNAc(b1-4)GlcNAc
# Outline: as §1
# [17] = target: Gal(b1-4)GlcNAc(b1-3)Gal(b1-4)GlcNAc(b1-3)Gal(b1-4)GlcNAc(b1-2)Man(a1-3)[Gal(b1-4)GlcNAc(b1-3)Gal(b1-4)GlcNAc(b1-3)Gal(b1-4)GlcNAc(b1-2)Man(a1-6)]Man(b1-4)GlcNAc(b1-4)GlcNAc
# Outline: as §1
# [18] = target: Gal(b1-4)GlcNAc(b1-3)Gal(b1-4)GlcNAc(b1-3)Gal(b1-4)GlcNAc(b1-2)[Gal(b1-4)GlcNAc(b1-3)Gal(b1-4)GlcNAc(b1-3)Gal(b1-4)GlcNAc(b1-6)]Man(a1-6)[Gal(b1-4)GlcNAc(b1-3)Gal(b1-4)GlcNAc(b1-3)Gal(b1-4)GlcNAc(b1-2)Man(a1-3)]Man(b1-4)GlcNAc(b1-4)[Fuc(a1-6)]GlcNAc
# Outline: as §1
# [19] = target: Gal(b1-4)GlcNAc(b1-6)GalNAc
# Outline: as §1
# Gal3S(b1-4)GlcNAc = target: Gal3S(b1-4)GlcNAc
# Outline: as §1
# [20] = target: GalNAc(b1-3)Gal(a1-4)Gal(b1-4)GlcNAc
# Outline: as §1
# GalNAc(b1-4)GlcNAc = target: GalNAc(b1-4)GlcNAc
# Outline: as §1
# [21] = target: GalNAc(b1-4)GlcNAc(b1-3)GalNAc(b1-4)GlcNAc
# Outline: as §1
# GalNAc(b1-4)GlcNAc6S = target: GalNAc(b1-4)GlcNAc6S
# Outline: as §1
# [22] = target: GalNAc3S(b1-4)[Fuc(a1-3)]GlcNAc
# Outline: as §1
# GlcA(b1-3)GlcNAc = target: GlcA(b1-3)GlcNAc
# Outline: as §1
# [23] = target: GlcNAc(a1-4)Gal(b1-4)GlcNAc
# Outline: as §1
# [24] = target: GlcNAc(a1-4)Gal(b1-4)GlcNAc(b1-3)Gal(b1-4)[Fuc(a1-3)]GlcNAc(b1-3)Gal(b1-4)[Fuc(a1-3)]GlcNAc
# Outline: as §1
# [25] = target: GlcNAc(b1-3)Gal(b1-4)GlcNAc(b1-3)[GlcNAc(b1-3)Gal(b1-4)GlcNAc(b1-3)]GalNAc
# Outline: as §1
# [26] = target: GlcNAc(b1-3)[GlcNAc(b1-6)]GalNAc
# Outline: as §1
# GlcNAc(b1-6)GalNAc = target: GlcNAc(b1-6)GalNAc
# Outline: as §1
# [27] = target: GlcNAc6S(b1-3)Gal(b1-4)GlcNAc
# Outline: as §1
# [28] = target: Neu5Ac(a2-3)Gal(b1-3)GalNAc6S
# Outline: as §1
# [29] = target: Neu5Ac(a2-3)Gal(b1-3)GlcNAc(b1-6)GalNAc
# Outline: as §1
# [30] = target: Neu5Ac(a2-3)Gal(b1-3)[Neu5Ac(a2-6)]GalNAc
# Outline: as §1
# [31] = target: Neu5Ac(a2-3)Gal(b1-4)GlcNAc(b1-6)[Gal(b1-3)]GalNAc
# Outline: as §1
# [32] = target: Neu5Ac(a2-3)Gal(b1-4)[Fuc(a1-3)]GlcNAc(b1-2)Man
# Outline: as §1
# [33] = target: Neu5Ac(a2-3)Gal(b1-4)[Fuc(a1-3)]GlcNAc(b1-6)[Gal(b1-3)]GalNAc
# Outline: as §1
# [34] = target: Neu5Ac(a2-6)Gal(b1-4)GlcNAc(b1-2)Man(a1-6)[Man(a1-3)]Man(b1-4)GlcNAc(b1-4)GlcNAc
# Outline: as §1
# [35] = target: Neu5Ac(a2-6)Gal(b1-4)GlcNAc(b1-2)[Neu5Ac(a2-6)Gal(b1-4)GlcNAc(b1-4)]Man(a1-3)[GlcNAc(b1-4)][Neu5Ac(a2-6)Gal(b1-4)GlcNAc(b1-4)Man(a1-6)]Man(b1-4)GlcNAc(b1-4)GlcNAc
# Outline: as §1
# [36] = target: Neu5Ac(a2-8)Neu5Ac(a2-3)Gal(b1-4)Glc
# Outline: as §1
# [37] = target: Neu5Gc(a2-8)Neu5Gc(a2-6)Gal(b1-4)GlcNAc
# Outline: as §1
# [38] = target: Neu5Gc(b2-6)Gal(b1-4)GlcNAc
# Outline: as §1
binder,measurement,setting,value
B1,glycan array binding signal (z-score),[1],4.65
same,glycan array binding signal (z-score),[2],-0.192
same,glycan array binding signal (z-score),[3],-0.17
same,glycan array binding signal (z-score),[4],-0.263
same,glycan array binding signal (z-score),[5],0.967
same,glycan array binding signal (z-score),[6],1.27
same,glycan array binding signal (z-score),[7],0.335
same,glycan array binding signal (z-score),[8],3.1
same,glycan array binding signal (z-score),[9],4.03
same,glycan array binding signal (z-score),[10],-0.28
same,glycan array binding signal (z-score),[11],-0.284
same,glycan array binding signal (z-score),[12],3.04
same,glycan array binding signal (z-score),Gal(b1-3)GalNAc(b1-3)Gal,-0.217
same,glycan array binding signal (z-score),[13],-0.264
same,glycan array binding signal (z-score),[14],-0.106
same,glycan array binding signal (z-score),[15],-0.282
same,glycan array binding signal (z-score),[16],-0.244
same,glycan array binding signal (z-score),[17],-0.221
same,glycan array binding signal (z-score),[18],-0.198
same,glycan array binding signal (z-score),[19],3.52
same,glycan array binding signal (z-score),Gal3S(b1-4)GlcNAc,-0.271
same,glycan array binding signal (z-score),[20],6.36
same,glycan array binding signal (z-score),GalNAc(b1-4)GlcNAc,4.38
same,glycan array binding signal (z-score),[21],4.52
same,glycan array binding signal (z-score),GalNAc(b1-4)GlcNAc6S,4.1
same,glycan array binding signal (z-score),[22],-0.256
same,glycan array binding signal (z-score),GlcA(b1-3)GlcNAc,-0.28
same,glycan array binding signal (z-score),[23],-0.273
same,glycan array binding signal (z-score),[24],-0.266
same,glycan array binding signal (z-score),[25],-0.295
same,glycan array binding signal (z-score),[26],-0.234
same,glycan array binding signal (z-score),GlcNAc(b1-6)GalNAc,4.64
same,glycan array binding signal (z-score),[27],-0.27
same,glycan array binding signal (z-score),[28],-0.279
same,glycan array binding signal (z-score),[29],5.92
same,glycan array binding signal (z-score),[30],-0.224
same,glycan array binding signal (z-score),[31],-0.283
same,glycan array binding signal (z-score),[32],-0.238
same,glycan array binding signal (z-score),[33],-0.285
same,glycan array binding signal (z-score),[34],-0.288
same,glycan array binding signal (z-score),[35],-0.34
same,glycan array binding signal (z-score),[36],-0.277
same,glycan array binding signal (z-score),[37],-0.279
same,glycan array binding signal (z-score),[38],-0.278
